{
  "source": "PubChem BioAssay (NCI)",
  "note": "About 83,000 compounds went through this panel and 20% of them were active in at least one assay; those are over-represented in the sample as a whole.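 Single-dose data. Exposure time 48 hours. Values below 10 considered active.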 A number with no mark means an inactive call. The source made the active and inactive calls.",
  "data": [
    {"system": "U251 CNS", "experiment": "NCI-60 one-dose screen, 48 h (100 = growth as untreated, 0 = no growth, -100 = all killed)", "conditions": "10 µM unless noted", "description": "Growth inhibition of the U251 human tumor cell line is measured as a screen for anti-cancer activity. Cells are grown in 96 well plates and exposed to the test compound for 48 hours. Compounds are tested at a single concentration, which is 10^-5 M for most compounds. The reported endpoint is percent growth (GI% or GIPRCNT), where numbers from 0 - 100% represent growth inhibition, and numbers from -100% - 0 represent cell death. For example, a value of 40 represents 60% growth inhibition. A value of 0 means no net growth occurred over the course of the experiment. A value of -40 indicates 40% of cells at the beginning of the experiment died by the end of the experiment. A value of -100 means all cells are dead at the end of the experiment.\nNCI-60 Human Tumor Cell Lines Screen was performed using the standard one-dose NCI protocol, which is described in more detail at https://dtp.cancer.gov/discovery_development/nci-60/default.htm.\nCompounds with GIPRCNT values below 10 were considered active. Activity score was based on GIPRCNT using the following formula: […]\nScore is 0 for GIPRCNT values of 100 or above, 50 for GIPRCNT values of 0, and 100 for GIPRCNT values of -100.", "values": [
      {"compound": "C[C@]12CC[C@@H]3c4ccc(Oc5nc(N6CC6)nc(N6CC6)n5)cc4CC[C@H]3[C@@H]1CCC2=O", "growth": "31.9%"},
      {"compound": "CC(C)(C)C(=O)OCOP(=O)(OCOC(=O)C(C)(C)C)C1CCCN(O)C1=O", "note": "(stereo not given)", "growth": "2.06% (active)"},
      {"compound": "COC1=CC(=O)O[C@@H](/C=C/c2ccc3c(c2)OCO3)C1", "growth": "97.9%"},
      {"compound": "COc1ccc(O)c(CNC(=O)CN2CCCC2=O)c1", "growth": "103%"},
      {"compound": "O=C1OCCC1Br", "note": "(stereo not given)", "growth": "92.2%"},
      {"compound": "CN1CCC(c2c[nH]c3ccccc23)C1", "note": "(stereo not given)", "growth": "98.2%"},
      {"compound": "CC1[C@H](C)OC(=O)CC(O)CC(O)CC(O)CCC(O)C(O)C[C@]2(O)CC(O)C(C(=O)O)C(CC(OC3O[C@H](C)[C@@H](O)[C@H](N)[C@@H]3O)/C=C/C=C/C=C/C=C/CC/C=C/C=C/[C@H](C)[C@H]1O)O2", "note": "(stereo not given in full)", "growth": "92.4%"},
      {"compound": "C=C(C)[C@@]12OC3(/C=C/C=C/CCCCC)O[C@@H]1[C@@H]1[C@@H]4O[C@]4(CO)[C@@H](O)[C@]4(O)C(=O)C(C)=C[C@H]4[C@@]1(O3)[C@H](C)[C@H]2OC(=O)c1ccccc1", "growth": "53.2%"},
      {"compound": "C[S+]1C=Cc2ccccc2C1c1ccc(Cl)cc1", "note": "(stereo not given)", "growth": "67%"},
      {"compound": "CC[C@H](NC(=O)[C@H]1CCCCN1C)C(=O)N(C)[C@H](C[C@@H](OC(C)=O)c1nc(C(=O)N[C@@H](Cc2ccccc2)C[C@H](C)C(=O)O)cs1)C(C)C", "growth": "14.9%"},
      {"compound": "COc1ccc(N(CC(=O)NCCC[Te]c2ccccc2)C(=O)CCSC2=C(C)C(=O)c3ccccc3C2=O)cc1", "growth": "-42.7% (active)"},
      {"compound": "Cn1cc(C2=C(c3cn(C4CCN(Cc5ccccn5)CC4)c4ccccc34)C(=O)NC2=O)c2ccccc21", "growth": "88.4%"},
      {"compound": "CCCCCCC(=O)NC1=C(N2CC2)C(=O)C(NC(=O)CCCCCC)=C(N2CC2)C1=O", "growth": "52.1%"},
      {"compound": "O=C(CC1(O)C(=O)N(Cc2ccccc2)c2ccccc21)c1ccc(C(=O)NCC2CCC3(CC2)OOC2(CCCCC2)OO3)cc1", "note": "(stereo not given)", "growth": "-77.2% (active)"},
      {"compound": "CN(C)C(=O)Oc1ccc(Br)cc1", "growth": "98.3%"},
      {"compound": "COc1cc(/C=C/[N+](=O)[O-])c([N+](=O)[O-])cc1OC", "growth": "15.7%"},
      {"compound": "c1ccc(COc2ccc3[nH]cc(CCN(Cc4ccccc4)Cc4ccccc4)c3c2)cc1", "growth": "81.6%"},
      {"compound": "CC(=O)O[C@H](C[C@H](C(C)C)N(C)C(=O)[C@@H](NC(=O)[C@H]1CCCCN1C)C(C)C)c1nc(C(=O)N[C@@H](Cc2ccccc2)C[C@H](C)C(=O)O)c(C(C)C)s1", "growth": "15.4%"},
      {"compound": "COc1cc([C@@H]2c3cc4c(cc3[C@H](OC(C)=O)[C@H]3COC(=O)[C@H]23)OCO4)cc(OC)c1OC", "growth": "18.9%"},
      {"compound": "CC(C)OC(=O)[C@H](C)NP(=O)(Oc1ccccc1)C1CCCN(O)C1=O", "note": "(stereo not given in full)", "growth": "105%"},
      {"compound": "O=NN1CCCc2cccc(O)c21", "growth": "21.9%"},
      {"compound": "COc1cc(C=Nc2cccc(C(=O)O)c2)ccc1N(CCCl)CCCl", "growth": "100%"},
      {"compound": "COC1CC2c3ccccc3C1C(C)=[N+]2C", "note": "(stereo not given)", "growth": "99.1%"},
      {"compound": "O=C(CC1(O)C(=O)N(Cc2ccccc2)c2ccc(F)cc21)c1ccc(C(=O)NCC2CCC3(CC2)OOC2(CCCCC2)OO3)cc1", "note": "(stereo not given)", "growth": "-80.1% (active)"},
      {"compound": "CC[C@@H]1[C@@H](C)O[C@@](O)([C@@H](C)[C@H](O)[C@H](C)[C@H]2OC(=O)/C=C/C=C/[C@H](C)[C@@H]([C@@H](C)[C@@H](O)[C@H](C)[C@@]3(O)C[C@@H](O[C@H]4C[C@@H](O)[C@H](O)C(C)O4)[C@H](CC)[C@@H](C)O3)OC(=O)/C=C/C=C/[C@@H]2C)C[C@H]1O[C@@H]1C[C@@H](O)[C@H](O)C(C)O1", "note": "(stereo not given in full)", "growth": "-92.8% (active)"},
      {"compound": "COC(=O)[C@@H](C)C[C@H](Cc1cn(C)c2ccccc12)NC(=O)c1csc([C@@H](C[C@H](C(C)C)N(C)C(=O)[C@@H](NC(=O)[C@H]2CCCCN2C)C(C)C)OC(C)=O)n1", "growth": "15.4%"},
      {"compound": "Nc1c(F)cc(-c2nc3cc(F)ccc3[se]2)cc1F", "growth": "93.6%"},
      {"compound": "Nc1cc2nc3ccccc3nc2cc1N", "growth": "77.2%"},
      {"compound": "N#CC1(C#N)C(c2ccc(N(CCCl)CCCl)cc2)OC23CCCCC2C1(C#N)C(=N)O3", "note": "(stereo not given)", "growth": "75.8%"},
      {"compound": "O=[N+]([O-])c1ccc(OP(=O)(CCl)N(CCCl)CCCl)cc1", "note": "(stereo not given)", "growth": "96.1%"},
      {"compound": "c1ccc(CSC(c2ccccc2)c2ccccc2)cc1", "growth": "102%"},
      {"compound": "N#Cc1c(Br)n(C2OC(CO)C(O)C2O)c2ncnc(N)c12", "note": "(stereo not given)", "growth": "69.4%"},
      {"compound": "CC(=O)OC1CCC2C3CCC4=C/C(=N/OC(=O)c5ccc(N(CCCl)CCCl)cc5)CCC4(C)C3CC(C)C12", "note": "(stereo not given)", "growth": "59.3%"},
      {"compound": "Cn1cc(-c2csc(-c3cn(CCCCN4CCCCC4)c4ccc(F)cc34)n2)c2cccnc21", "growth": "80.7%"},
      {"compound": "CN(C)C1C(=O)C(C(N)=O)=C(O)C2(O)C(=O)C3=C(O)c4c(O)cccc4C(C)(O)C3CC12.[Cl][Sb]([Cl])[Cl]", "note": "(stereo not given)", "growth": "10.8%"},
      {"compound": "C[n+]1c(/C=C/c2ccc(N(CCCl)CCCl)cc2)sc2ccccc21", "growth": "30.1%"},
      {"compound": "C=CC[PH+](c1ccccc1)c1ccccc1.C=CC[PH+](c1ccccc1)c1ccccc1.[Cl][Pt][Cl]", "growth": "37.5%"},
      {"compound": "C[C@@H]1O[C@@H](O[C@H]2C[C@@H](O)[C@]3(CO)C4C(CC[C@]3(O)C2)[C@@]2(O)CC[C@H](C3=CC(=O)OC3)[C@@]2(C)C[C@H]4O)[C@H](O)[C@H](O)[C@H]1O", "note": "(stereo not given in full)", "growth": "-97.3% (active)"},
      {"compound": "CC12CCC3C(C=CC4=C(N)C(=O)CCC43C)C1CCC2=O", "note": "(stereo not given)", "growth": "54.2%"},
      {"compound": "C[C@@H]1CCC2[C@@H](C)[C@H](OC(=O)CCC(=O)NCCNC(=O)Cc3cc(=O)oc4cc(N(C)C)ccc34)O[C@@H]3O[C@]4(C)CC[C@@H]1C23OO4", "note": "(stereo not given in full)", "growth": "34.4%"}
    ]}
  ]
}
